# Experimental data taken from PubChem BioAssay (NCATS).
# A number with no mark means an inactive call. Records with an inconclusive call do not appear. A call without a number means that no potency is given here. Activity calls are given as the source filed them. Unless noted, the call rests on the fitted dose curve; in most records, active means well fitted curve in the direction sought with a large enough effect; inconclusive means small, poorly fitted or top-dose-only effect, or another doubt; inactive means no such curve, though single readings can be large; an effect the other way counts as inactive or inconclusive.
# How the values were obtained:
# Es-2 = experiment: Primary qHTS to identify gynecologic anti-cancer compounds using libraries of approved drugs and bioactive compounds (AID 1345084); settings: Gynecologic cancer cell panel viability, ATPlite luminescence, 48 h; series mostly up to 57.5 µM; further: nearly all actives have a fitted effect of over 55% in size; further: potency means the concentration at half of the fitted maximal effect
# How it was run: (§1)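 Cells, 1,000 per well, plated 16 h, then exposed 48 h at 37 C to compounds. Viability by ATPlite luminescence after 15 min at room temperature.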
# Hek293T = experiment: as above; settings: Gynecologic cancer cell panel viability, ATPlite luminescence, 48 h, control line for the selectivity index; series mostly up to 57.5 µM
# How it was run: as §1
# JEG-3 = experiment: as above; settings: Gynecologic cancer cell panel viability, ATPlite luminescence, 48 h; series mostly up to 57.5 µM
# How it was run: as §1
# OV90 = experiment: as above; settings: Gynecologic cancer cell panel viability, ATPlite luminescence, 48 h; series mostly up to 57.5 µM
# How it was run: as §1
# PA-1 = experiment: as above; settings: Gynecologic cancer cell panel viability, ATPlite luminescence, 48 h; series mostly up to 57.5 µM
# How it was run: as §1
# SKOV3 = experiment: as above; settings: Gynecologic cancer cell panel viability, ATPlite luminescence, 48 h; series mostly up to 57.5 µM
# How it was run: as §1
# Tov-21-G = experiment: as above; settings: Gynecologic cancer cell panel viability, ATPlite luminescence, 48 h; series mostly up to 57.5 µM
# How it was run: as §1
# Tov112D = experiment: as above; settings: Gynecologic cancer cell panel viability, ATPlite luminescence, 48 h; series mostly up to 57.5 µM
# How it was run: as §1
# [1] = Drug repurposing screens with cells derived from glioblastoma tumor samples (AID 1345199); settings: GBM patient neurospheres viability, ATP luminescence, 48 h; further: nearly all actives have a fitted effect of over 40% in size; further: potency means the concentration at half of the fitted maximal effect
# How it was run: (§2)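 Primary testing used CD133+ neurospheres from four GBM patients, seven concentrations, 48 h exposure and ATP-based viability; confirmation added three slower-growing patient lines.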
# astro = experiment: as above; settings: viability, ATP luminescence, 48 h; series mostly up to 45.9 µM
# How it was run: as §2
# [2] = target: Nuclear receptor subfamily 1 group I member 2 (Rattus norvegicus) (UniProt Q9R1A7); experiment: qHTS assay for small molecule activators of the rat pregnane X receptor (rPXR) signaling pathway (AID 651751; call rule not given here); settings: rPXR reporter cells, luciferase (One-Glo), 24 h
# [3] = qHTS assay for small molecule activators of the human pregnane X receptor (PXR) signaling pathway (AID 720659; call rule not given here)
# HeLa = experiment: Primary qHTS to identify gynecologic anti-cancer compounds using libraries of approved drugs and bioactive compounds (AID 1345084); settings: Gynecologic cancer cell panel viability, ATPlite luminescence, 48 h; series mostly up to 57.5 µM; further: nearly all actives have a fitted effect of over 55% in size; further: potency means the concentration at half of the fitted maximal effect
# How it was run: as §1
# [4] = at 20 µM (top of the series), tumour line C
# [5] = at 21.2 µM (top of the series), tumour line B
# [6] = at 21.2 µM (top of the series), tumour line D
# [7] = at 21.3 µM (top of the series), tumour line A
# [8] = at 45.9 µM (top of the series), tumour line B
# [9] = at 45.9 µM (top of the series), tumour line D
# [10] = at 46 µM (top of the series), tumour line A
# [11] = at 46.1 µM (top of the series), tumour line C
# Sequence of Nuclear receptor subfamily 1 group I member 2 (Rattus norvegicus) (Q9R1A7 whole entry, looked up): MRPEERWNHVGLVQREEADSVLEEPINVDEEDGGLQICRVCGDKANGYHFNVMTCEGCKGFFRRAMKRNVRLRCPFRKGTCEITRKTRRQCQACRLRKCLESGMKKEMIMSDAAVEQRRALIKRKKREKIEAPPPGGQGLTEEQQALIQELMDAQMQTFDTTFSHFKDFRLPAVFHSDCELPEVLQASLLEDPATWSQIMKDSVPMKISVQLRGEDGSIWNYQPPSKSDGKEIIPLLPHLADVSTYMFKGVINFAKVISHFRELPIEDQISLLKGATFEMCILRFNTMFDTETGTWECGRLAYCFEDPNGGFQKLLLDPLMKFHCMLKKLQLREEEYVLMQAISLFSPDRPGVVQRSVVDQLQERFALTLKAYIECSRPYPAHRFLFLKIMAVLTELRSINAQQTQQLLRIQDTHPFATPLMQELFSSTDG
compound,measurement,setting,value
CCOC(=O)c1ccc(OC(=O)CCCCCN=C(N)N)cc1,Potency,Es-2,inactive
same,Potency,Hek293T,inactive
same,Potency,JEG-3,inactive
same,Potency,OV90,inactive
same,Potency,PA-1,inactive
same,Potency,SKOV3,inactive
same,Potency,Tov-21-G,inactive
same,Potency,Tov112D,inactive
same,"activity, negative = cell killing",[1]; [4],-4.52%
same,"activity, negative = cell killing",[1]; [5],-7.17%
same,"activity, negative = cell killing",[1]; [6],-2.23%
same,"activity, negative = cell killing",[1]; [7],-25.1%
same,Potency,astro,inactive
O=S(=O)(O)CCS,Potency,Es-2,inactive
same,Potency,Hek293T,inactive
same,Potency,JEG-3,inactive
same,Potency,OV90,inactive
same,Potency,PA-1,inactive
same,Potency,SKOV3,inactive
same,Potency,Tov-21-G,inactive
same,Potency,Tov112D,inactive
same,"activity, negative = cell killing",[1]; [8],-4.82%
same,"activity, negative = cell killing",[1]; [9],-6.41%
same,"activity, negative = cell killing",[1]; [10],-21.8%
same,"activity, negative = cell killing",[1]; [11],-18%
same,Potency,astro,inactive
COC(c1ccccc1)(c1ccccc1)[C@H](Oc1nc(C)cc(C)n1)C(=O)O,Potency,Es-2,inactive
same,Potency,Hek293T,inactive
same,Potency,JEG-3,inactive
same,Potency,OV90,inactive
same,Potency,PA-1,inactive
same,Potency,SKOV3,inactive
same,"activity, negative = cell killing",[1]; [8],-11%
same,"activity, negative = cell killing",[1]; [9],-22.7%
same,"activity, negative = cell killing",[1]; [10],-16.8%
same,"activity, negative = cell killing",[1]; [11],2.92%
same,Potency,astro,inactive
CS(=O)(=O)c1ccc([C@@H](O)[C@@H](CO)NC(=O)C(Cl)Cl)cc1,Potency,Es-2,inactive
same,Potency,Hek293T,inactive
same,Potency,JEG-3,inactive
same,Potency,OV90,inactive
same,Potency,PA-1,inactive
same,Potency,SKOV3,inactive
same,Potency,Tov112D,inactive
same,"activity, negative = cell killing",[1]; [4],-12.8%
same,"activity, negative = cell killing",[1]; [5],-9.12%
same,"activity, negative = cell killing",[1]; [6],-24.7%
same,"activity, negative = cell killing",[1]; [7],-19.8%
same,Potency,astro,inactive
Cc1ncc([N+](=O)[O-])n1CCO,Potency,Es-2,inactive
same,Potency,Hek293T,inactive
same,Potency,JEG-3,inactive
same,Potency,OV90,inactive
same,Potency,PA-1,inactive
same,Potency,SKOV3,inactive
same,Potency,Tov-21-G,inactive
same,Potency,Tov112D,inactive
same,"activity, negative = cell killing",[1]; [8],-7.77%
same,"activity, negative = cell killing",[1]; [9],10.9%
same,"activity, negative = cell killing",[1]; [10],-19.2%
same,"activity, negative = cell killing",[1]; [11],12.6%
same,Potency,astro,inactive
same,max response,[2],6.53%
same,outcome,[3],inactive
Cc1nnc(NS(=O)(=O)c2ccc(N)cc2)s1,Potency,Es-2,inactive
same,Potency,Hek293T,inactive
same,Potency,JEG-3,inactive
same,Potency,OV90,inactive
same,Potency,PA-1,inactive
same,Potency,SKOV3,inactive
same,Potency,Tov-21-G,inactive
same,Potency,Tov112D,inactive
same,"activity, negative = cell killing",[1]; [8],4.69%
same,"activity, negative = cell killing",[1]; [9],17.1%
same,"activity, negative = cell killing",[1]; [10],7.16%
same,"activity, negative = cell killing",[1]; [11],5.44%
same,max response,[2],-0.291%
same,outcome,[3],inactive
NCCCC(O)(P(=O)(O)O)P(=O)(O)O,Potency,Es-2,inactive
same,Potency,Hek293T,inactive
same,Potency,JEG-3,inactive
same,Potency,OV90,inactive
same,Potency,PA-1,inactive
same,Potency,SKOV3,inactive
same,Potency,Tov-21-G,inactive
same,Potency,Tov112D,inactive
same,"activity, negative = cell killing",[1]; [8],-8.76%
same,"activity, negative = cell killing",[1]; [9],1.9%
same,"activity, negative = cell killing",[1]; [10],-6.09%
same,"activity, negative = cell killing",[1]; [11],-10.2%
COC(=O)Nc1nc2ccc(Sc3ccccc3)cc2[nH]1,Potency,Es-2,2820 nM (active)
same,Potency,HeLa,2240 nM (active)
same,Potency,OV90,10000 nM (active)
same,Potency,PA-1,1410 nM (active)
same,Potency,Tov-21-G,2820 nM (active)
same,Potency,Tov112D,1410 nM (active)
same,"activity, negative = cell killing",[1]; [4],-28.6%
same,Potency,[1]; tumour line A,224 nM (active)
same,Potency,astro,631 nM (active)
CC(=O)[C@H]1CC[C@H]2[C@@H]3CC=C4C[C@@H](O)CC[C@]4(C)[C@H]3CC[C@]12C,Potency,Es-2,inactive
same,Potency,Hek293T,inactive
same,Potency,JEG-3,inactive
same,Potency,OV90,inactive
same,Potency,PA-1,inactive
same,Potency,SKOV3,inactive
same,Potency,Tov-21-G,inactive
same,Potency,Tov112D,inactive
same,"activity, negative = cell killing",[1]; [8],-3.14%
same,"activity, negative = cell killing",[1]; [11],6.87%
same,Potency,astro,inactive
COC(=O)Nc1nc2ccc(S(=O)c3ccccc3)cc2[nH]1 (configuration not stated),Potency,Es-2,3550 nM (active)
same,Potency,HeLa,2820 nM (active)
same,Potency,PA-1,1580 nM (active)
same,Potency,Tov-21-G,3980 nM (active)
same,Potency,Tov112D,1580 nM (active)
same,"activity, negative = cell killing",[1]; [8],-15.1%
same,"activity, negative = cell killing",[1]; [9],-1.35%
same,"activity, negative = cell killing",[1]; [11],-3.75%
C[C@@H](CN1CC(=O)NC(=O)C1)N1CC(=O)NC(=O)C1,Potency,Es-2,inactive
same,Potency,Hek293T,inactive
same,Potency,JEG-3,inactive
same,Potency,OV90,inactive
same,Potency,PA-1,inactive
same,Potency,SKOV3,inactive
same,Potency,Tov-21-G,inactive
same,Potency,Tov112D,inactive
same,"activity, negative = cell killing",[1]; [8],-2.51%
same,"activity, negative = cell killing",[1]; [9],-10.3%
same,"activity, negative = cell killing",[1]; [11],-0.792%
same,Potency,astro,inactive
N=C(N)c1ccc(OCCCCCOc2ccc(C(=N)N)cc2)cc1,Potency,Es-2,inactive
same,Potency,HeLa,inactive
same,Potency,JEG-3,inactive
same,Potency,PA-1,5010 nM (active)
same,Potency,Tov-21-G,inactive
same,Potency,Tov112D,inactive
same,outcome,[3],inactive
O=C(O)CSCC(=O)NC1CCSC1=O (configuration not stated),Potency,Es-2,inactive
same,Potency,Hek293T,inactive
same,Potency,JEG-3,inactive
same,Potency,OV90,inactive
same,Potency,PA-1,inactive
same,Potency,SKOV3,inactive
same,Potency,Tov-21-G,inactive
same,Potency,Tov112D,inactive
same,"activity, negative = cell killing",[1]; [8],-7.24%
same,"activity, negative = cell killing",[1]; [11],18.1%
